How the values were obtained:
Experiment in all cases: log2 ratio of Biotin-Ahx-Ub-VS probe labelling (fragment/DMSO); higher = less target engagement (more negative = stronger competition), active = hit call of the paper (q ≤ 0.05, log2 ratio ≤ -1)
Details in all cases: compound concentration: 200 uM; treatment time: 3 h
OTUD6B = molecular target: T1, OTUD6B (UniProt Q8N6M0)
T1 sequence (whole entry): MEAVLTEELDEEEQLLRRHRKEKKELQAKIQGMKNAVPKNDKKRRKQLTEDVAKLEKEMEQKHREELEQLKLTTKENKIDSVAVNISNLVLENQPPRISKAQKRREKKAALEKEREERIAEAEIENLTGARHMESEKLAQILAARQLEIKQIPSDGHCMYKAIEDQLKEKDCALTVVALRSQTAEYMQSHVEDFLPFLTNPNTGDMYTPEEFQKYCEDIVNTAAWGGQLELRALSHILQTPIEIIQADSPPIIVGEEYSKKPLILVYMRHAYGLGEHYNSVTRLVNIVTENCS
How it was run: (§1)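 HEK293T lysate, 495 µg per sample in Tris/CHAPS/IGEPAL buffer with protease inhibitors, was treated in triplicate with fragment at 200 µM or vehicle for 3 h and then with Biotin-Ahx-Ub-VS at 0.5 µM final for 1 h. Labelled DUBs were NeutrAvidin-enriched, digested with LysC and trypsin, and run by diaPASEF LC-MS/MS. Spectronaut label-free quantities were global-median-normalised, and values are average log2 fragment/vehicle ratios by unpaired t-test on proteins with ≥2 unique peptides.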

OTUD7B = molecular target: T2, OTUD7B (UniProt Q6GQQ9)
T2 sequence (whole entry): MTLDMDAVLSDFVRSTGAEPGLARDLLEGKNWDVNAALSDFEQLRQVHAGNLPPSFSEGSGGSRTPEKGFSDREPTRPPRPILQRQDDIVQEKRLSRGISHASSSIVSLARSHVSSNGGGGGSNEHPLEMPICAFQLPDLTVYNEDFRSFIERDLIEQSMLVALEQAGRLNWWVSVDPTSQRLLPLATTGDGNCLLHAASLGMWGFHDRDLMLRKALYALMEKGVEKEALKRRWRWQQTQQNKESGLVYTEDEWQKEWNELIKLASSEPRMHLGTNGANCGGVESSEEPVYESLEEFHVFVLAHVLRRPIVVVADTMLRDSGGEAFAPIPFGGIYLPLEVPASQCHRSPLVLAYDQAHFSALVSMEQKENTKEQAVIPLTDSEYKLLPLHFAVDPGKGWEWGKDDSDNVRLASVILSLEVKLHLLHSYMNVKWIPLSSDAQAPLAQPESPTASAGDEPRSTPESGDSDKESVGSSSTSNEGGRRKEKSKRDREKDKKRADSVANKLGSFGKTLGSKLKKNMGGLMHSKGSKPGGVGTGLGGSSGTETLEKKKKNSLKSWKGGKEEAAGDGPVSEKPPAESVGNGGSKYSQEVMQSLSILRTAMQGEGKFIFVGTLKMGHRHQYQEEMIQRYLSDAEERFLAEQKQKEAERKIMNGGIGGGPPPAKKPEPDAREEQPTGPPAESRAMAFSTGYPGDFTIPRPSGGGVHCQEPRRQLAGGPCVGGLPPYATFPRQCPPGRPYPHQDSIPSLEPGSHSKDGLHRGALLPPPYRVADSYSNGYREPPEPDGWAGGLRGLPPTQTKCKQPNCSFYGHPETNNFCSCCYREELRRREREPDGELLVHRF
How it was run: as §1

PRPF8 = PRPF8 (UniProt Q6P2Q9)
How it was run: as §1

PSMD7 = molecular target: T3, PSMD7 (UniProt P51665)
T3 sequence (whole entry): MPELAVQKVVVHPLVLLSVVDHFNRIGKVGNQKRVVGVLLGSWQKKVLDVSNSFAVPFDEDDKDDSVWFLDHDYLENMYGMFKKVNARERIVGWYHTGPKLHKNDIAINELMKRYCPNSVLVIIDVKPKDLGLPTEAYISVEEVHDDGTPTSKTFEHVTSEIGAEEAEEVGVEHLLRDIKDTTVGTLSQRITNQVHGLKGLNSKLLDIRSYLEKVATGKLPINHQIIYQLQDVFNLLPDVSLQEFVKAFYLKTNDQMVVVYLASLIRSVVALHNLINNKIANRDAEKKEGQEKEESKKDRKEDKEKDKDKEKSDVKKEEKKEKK
How it was run: as §1

UCHL1 = UCHL1 (UniProt P09936)
UCHL1, sequence (P09936 whole entry, looked up): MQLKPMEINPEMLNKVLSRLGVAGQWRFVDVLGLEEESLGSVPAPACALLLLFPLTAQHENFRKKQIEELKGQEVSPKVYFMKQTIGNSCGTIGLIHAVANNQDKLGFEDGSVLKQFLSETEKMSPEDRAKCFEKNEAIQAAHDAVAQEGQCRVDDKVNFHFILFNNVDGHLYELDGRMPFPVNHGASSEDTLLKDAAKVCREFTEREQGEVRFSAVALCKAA
How it was run: as §1

UCHL3 = molecular target: T4, UCHL3 (UniProt P15374)
T4 sequence (whole entry): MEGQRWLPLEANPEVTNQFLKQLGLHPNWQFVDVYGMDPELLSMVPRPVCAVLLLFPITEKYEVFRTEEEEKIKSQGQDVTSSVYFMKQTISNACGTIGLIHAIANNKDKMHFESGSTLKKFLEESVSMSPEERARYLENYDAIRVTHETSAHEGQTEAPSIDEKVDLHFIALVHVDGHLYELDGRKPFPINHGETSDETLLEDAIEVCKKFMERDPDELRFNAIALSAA
How it was run: as §1

UCHL5 = molecular target: T5, UCHL5 (UniProt Q9Y5K5)
T5 sequence (whole entry): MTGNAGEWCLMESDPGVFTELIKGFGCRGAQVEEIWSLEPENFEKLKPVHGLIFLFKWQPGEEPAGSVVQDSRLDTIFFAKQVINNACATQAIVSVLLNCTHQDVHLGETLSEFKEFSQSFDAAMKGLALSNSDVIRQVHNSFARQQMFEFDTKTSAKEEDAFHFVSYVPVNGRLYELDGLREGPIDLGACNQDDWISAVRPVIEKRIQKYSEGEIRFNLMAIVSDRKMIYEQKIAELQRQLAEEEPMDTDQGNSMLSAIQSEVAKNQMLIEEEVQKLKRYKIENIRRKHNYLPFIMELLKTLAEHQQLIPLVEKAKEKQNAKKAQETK
How it was run: as §1

USP10 = USP10 (UniProt Q14694)
USP10, sequence (Q14694 whole entry): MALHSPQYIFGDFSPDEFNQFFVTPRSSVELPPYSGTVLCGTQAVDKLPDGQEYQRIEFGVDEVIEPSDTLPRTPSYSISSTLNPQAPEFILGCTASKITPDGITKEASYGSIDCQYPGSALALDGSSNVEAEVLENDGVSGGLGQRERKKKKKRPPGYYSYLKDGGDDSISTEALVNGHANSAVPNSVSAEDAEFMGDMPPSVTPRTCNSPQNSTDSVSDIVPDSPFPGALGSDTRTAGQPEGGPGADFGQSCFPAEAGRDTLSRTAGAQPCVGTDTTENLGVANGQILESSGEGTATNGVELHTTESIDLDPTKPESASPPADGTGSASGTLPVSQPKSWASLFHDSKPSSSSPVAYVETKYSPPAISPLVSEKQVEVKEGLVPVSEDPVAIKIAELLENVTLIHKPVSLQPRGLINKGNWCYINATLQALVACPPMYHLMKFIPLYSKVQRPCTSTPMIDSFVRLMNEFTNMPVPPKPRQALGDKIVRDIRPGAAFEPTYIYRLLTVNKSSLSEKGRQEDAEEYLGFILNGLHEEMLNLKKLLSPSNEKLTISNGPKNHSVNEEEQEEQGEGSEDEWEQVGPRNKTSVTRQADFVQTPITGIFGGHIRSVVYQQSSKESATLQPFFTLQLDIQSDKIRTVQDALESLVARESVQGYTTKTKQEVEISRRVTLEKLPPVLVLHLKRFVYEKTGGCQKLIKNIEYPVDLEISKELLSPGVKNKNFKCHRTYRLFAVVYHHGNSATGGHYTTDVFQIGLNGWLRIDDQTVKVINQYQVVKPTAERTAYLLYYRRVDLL
How it was run: as §1

USP15 = molecular target: T6, USP15 (UniProt Q9Y4E8)
T6 sequence (whole entry): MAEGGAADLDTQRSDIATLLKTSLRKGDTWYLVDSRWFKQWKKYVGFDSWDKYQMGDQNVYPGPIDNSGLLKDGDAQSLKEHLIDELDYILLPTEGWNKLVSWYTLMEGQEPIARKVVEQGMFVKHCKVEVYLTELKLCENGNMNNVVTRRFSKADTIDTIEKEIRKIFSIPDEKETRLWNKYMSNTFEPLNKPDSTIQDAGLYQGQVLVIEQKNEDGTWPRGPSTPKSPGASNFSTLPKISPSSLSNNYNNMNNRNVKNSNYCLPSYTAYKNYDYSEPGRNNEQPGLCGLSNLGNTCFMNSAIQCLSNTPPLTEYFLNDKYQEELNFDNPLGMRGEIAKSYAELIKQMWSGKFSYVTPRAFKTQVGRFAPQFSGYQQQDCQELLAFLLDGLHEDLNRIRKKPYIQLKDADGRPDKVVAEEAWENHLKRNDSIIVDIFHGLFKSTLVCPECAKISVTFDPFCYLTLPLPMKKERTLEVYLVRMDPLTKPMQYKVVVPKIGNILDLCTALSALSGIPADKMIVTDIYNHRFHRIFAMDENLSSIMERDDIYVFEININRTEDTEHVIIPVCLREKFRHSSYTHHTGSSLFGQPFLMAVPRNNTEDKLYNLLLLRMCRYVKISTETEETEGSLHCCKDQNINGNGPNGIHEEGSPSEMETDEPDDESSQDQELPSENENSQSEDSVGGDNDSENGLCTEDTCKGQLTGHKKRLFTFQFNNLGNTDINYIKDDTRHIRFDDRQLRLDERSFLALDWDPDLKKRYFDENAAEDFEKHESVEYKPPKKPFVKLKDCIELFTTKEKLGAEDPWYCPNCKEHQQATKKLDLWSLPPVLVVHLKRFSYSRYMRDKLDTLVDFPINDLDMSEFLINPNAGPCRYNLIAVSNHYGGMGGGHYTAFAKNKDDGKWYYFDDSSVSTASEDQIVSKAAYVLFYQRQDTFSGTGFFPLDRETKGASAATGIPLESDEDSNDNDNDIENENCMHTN
How it was run: as §1

USP16 = USP16 (UniProt Q9Y5T5)
USP16, sequence (Q9Y5T5 whole entry, looked up): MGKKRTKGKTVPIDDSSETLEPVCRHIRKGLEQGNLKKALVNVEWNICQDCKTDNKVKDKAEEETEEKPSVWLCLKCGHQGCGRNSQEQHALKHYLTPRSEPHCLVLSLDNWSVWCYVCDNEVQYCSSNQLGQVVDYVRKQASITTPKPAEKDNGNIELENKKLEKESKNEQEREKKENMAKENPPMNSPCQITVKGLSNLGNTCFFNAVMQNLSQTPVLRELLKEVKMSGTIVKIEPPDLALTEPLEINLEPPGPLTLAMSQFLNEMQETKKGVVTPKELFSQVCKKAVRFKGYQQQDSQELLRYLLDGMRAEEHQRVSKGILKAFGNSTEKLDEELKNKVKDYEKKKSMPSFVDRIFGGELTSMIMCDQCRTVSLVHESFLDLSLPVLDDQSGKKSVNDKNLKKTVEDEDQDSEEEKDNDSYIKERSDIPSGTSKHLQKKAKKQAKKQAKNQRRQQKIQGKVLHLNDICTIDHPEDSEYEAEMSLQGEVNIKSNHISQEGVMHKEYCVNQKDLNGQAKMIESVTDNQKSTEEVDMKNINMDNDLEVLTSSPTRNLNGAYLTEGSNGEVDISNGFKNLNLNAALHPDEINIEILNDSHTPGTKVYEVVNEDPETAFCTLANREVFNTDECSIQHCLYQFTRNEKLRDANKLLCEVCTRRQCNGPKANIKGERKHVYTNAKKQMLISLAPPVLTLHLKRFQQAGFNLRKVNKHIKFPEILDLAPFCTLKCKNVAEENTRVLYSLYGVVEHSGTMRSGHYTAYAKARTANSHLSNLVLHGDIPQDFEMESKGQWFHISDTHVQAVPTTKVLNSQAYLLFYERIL
How it was run: as §1

Measured: log2 ratio of Biotin-Ahx-Ub-VS probe labelling

Cl.O=C(CCl)N1CCC(Cc2nccs2)C1 (stereo not given)
inactive: OTUD6B -0.205 | OTUD7B -0.436 | PRPF8 -0.0505 | PSMD7 -0.315 | UCHL3 -0.0765 | UCHL5 -0.293 | USP10 0.0972 | USP15 -0.249 | USP16 0.355
active: UCHL1 -1.01

Reference: the supplement of paper PMC11732987, “Enantioselective OTUD7B fragment discovery through chemoproteomics screening and high-throughput optimisation” (Communications Chemistry, 2025)
